# MazEF act = increases E. coli MazEF RNase cleavage of RNA; P0AE70; FAM/BHQ RNA-DNA oligo cleavage fluorescence, 5 h; activation, % at 20 µM; 350,000 tested, 0.32% active; AID 504720; in the data active = activation above about 50%
# Target sequence (P0AE70 whole entry, looked up): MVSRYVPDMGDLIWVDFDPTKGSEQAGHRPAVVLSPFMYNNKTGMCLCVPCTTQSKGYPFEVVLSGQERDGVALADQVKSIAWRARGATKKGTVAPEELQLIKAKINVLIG
# BoNT A protease = blocks Botulinum neurotoxin A light chain protease; 360,000 tested, 0.17% active; inhibition, % at 10 µM; multiplex microsphere protease substrate cleavage, flow cytometry; also: plate controls were buffer without enzyme for full effect and enzyme alone for no effect
# Anthrax LF inh2 = inhibitors of Bacillus anthracis lethal factor protease | P15917 | multiplex microsphere protease cleavage assay, LF | inhibition, % at 10 µM | 360,000 tested, 0.12% active; also: plate controls were buffer without enzyme for full effect and enzyme alone for no effect
# BoNT F protease = blocks Botulinum neurotoxin F light chain protease | 360,000 tested, 0.22% active | AID 588497 | inhibition, % at 10 µM | Multiplex microsphere protease cleavage assay, flow cytometry; in the data active = inhibition above about 35%, passing the limit was not always enough; inconclusive = no clear call, values can overlap the other calls; also: plate controls were buffer without enzyme for full effect and enzyme alone for no effect
# Autofluor counter = flagged as autofluorescent in microsphere protease counterscreen; AID 624483; 360,000 tested, 3.1% active; compound autofluorescence counterscreen, microsphere flow cytometry; hits give high values; fluorescence intensity (test concentration not listed); in the data active = fluorescence intensity above about 16000; inconclusive = no clear call, values can overlap the other calls
# * hit, by the source's call; ? = inconclusive; / = no result given; + = active, no number. A selection: hits, their analogues and other compounds. The true share with any hit is near 3.7%. Rule as the data show it, unless noted: active = inhibition above about 30%; inconclusive = no clear call, values can overlap the other calls; inactive = below that.
SMILES,MazEF act,BoNT A protease,Anthrax LF inh2,BoNT F protease,Autofluor counter
Cc1ccccc1CNC(=O)Cc1cccs1,0,1,-2,0,2431
C=CCNC(=O)c1oc2ccc(S(=O)(=O)N(CC)CC)cc2c1C,-3,-4,-2,-5,24786*
CSc1ccccc1C(=O)Nc1cc(C)cc(C)c1,7,0,0,12,2436
O=C(NCc1ccco1)c1cc(-c2ccc3c(c2)OCO3)on1,-2,-4,-3,-6,17176*
CCCCOc1ccc(Cl)cc1CSc1n[nH]c(C)n1,0,-1,-1,-3,10757
CC(=O)N/C(=C\c1ccccc1)C(=O)OC(C)C(=O)c1ccccc1 (centres undefined),5,1,-7,5,?
Oc1ccc2ccccc2c1-c1sc(Nc2ccccc2)n[n+]1-c1ccc(F)cc1,+,1,-1,-4,4550
Cc1nc(-c2cccnc2)sc1C(=O)Nc1cccc(C(F)(F)F)c1,2,?,-5,-4,22572*
O=C(NCCO)C1(c2ccc(Cl)cc2)CCCC1,-10,-2,-2,-2,24150*
Cc1cccc(CNC(=O)C2CCC(=O)N(C3CC3)C2)c1 (centres undefined),3,3,6,-2,5410
COc1cccc(-c2cc(C(=O)Nc3cccc(O)c3)no2)c1,7,-3,-2,-5,24356*
CN1CCN(c2ccc(NC(=O)COc3ccccc3)cc2Cl)CC1,-11,3,0,-4,5927
Cc1ccc(S(=O)(=O)NC(=O)NCCCN2CCOCC2)cc1,-1,-2,-2,-8,3422
CCN1C(=O)NC(=O)/C(=C\c2cn(CC(=O)N3CCCC3)c3ccccc23)C1=O,-199,0,1,-1,5097
COc1ccccc1CCNC(=O)C(=O)NCC1OCCN1S(=O)(=O)c1ccc(C)cc1 (centres undefined),-3,0,9,3,5699
Cc1ccc2[nH]c3c(c2c1)CN(C(=O)CN1CC(C)OC(C)C1)CC3 (centres undefined),43,-23,-1,?,17955*
CCC1Oc2ccc(C)cc2N(CC(=O)NCC2COc3ccccc3O2)C1=O (centres undefined),5,0,-4,-1,5972
CC(C)CC(=O)Nc1ccc(F)c(Cl)c1,0,?,?,?,?
COc1[nH]c(/N=C/c2ccccc2)c(C#N)c1C#N,74*,-2,-9,-31,3338
Cc1nc2ncnn2c(N2CCN(C(c3ccccc3)c3ccccc3)CC2)c1C,-1,2,-1,0,18747*
Cc1ccc(N(CN2CCCC2=O)C(=O)c2ccc(C)c(C)c2)cc1,-4,?,-1,3,21259*
O=C(NCc1ccco1)c1ccc(-c2cccc(Cl)c2)o1,-6,-2,0,-9,4376
COc1ccc(CCN2CC(C(=O)NCCc3cccnc3)CCC2=O)cc1 (centres undefined),4,-2,0,-6,6153
COc1ccc(NC(=O)CSc2nc3sc(C)c(C)c3c(=O)n2Cc2ccco2)cc1,-11,?,2,6,21853*
C(=C\CSc1nnnn1-c1ccccc1)/CSc1nnnn1-c1ccccc1,-1,1,-3,3,20060*
SMILES,MazEF act,BoNT A protease,Anthrax LF inh2,BoNT F protease,Autofluor counter
CC(C)c1ccc(/C=N/NC(=O)c2cc(-c3cccc([N+](=O)[O-])c3)n[nH]2)cc1,-1,-1,-16,34,3155
CC(C(=O)Nc1ccc(Br)cc1)N(C)CC(=O)NCc1ccco1 (centres undefined),0,0,-3,0,3562
O=C(CSCc1ccccc1)NC1CCSC1=O (centres undefined),7,-2,-1,-3,23850*
Cc1c(NC(=O)/C(C#N)=C/c2ccc(-c3ccc(Cl)c(Cl)c3)o2)c(=O)n(-c2ccccc2)n1C,-4,2,2,0,2543
CCOC(=O)N1CCN(C(=O)c2ccc(CS(=O)(=O)c3ccccc3OC)o2)CC1,-6,?,-2,6,20166*
O=C1Cc2cc(S(=O)(=O)Nc3ccccc3Cl)cc3c2N1CCC3,6,0,-1,0,5040
COc1ccc(NC(=O)C2(c3ccc(NC(=O)c4ccc(OC(C)=O)cc4)cc3)CCCC2)cc1,-26,1,0,1,20395*
CCCCCCCCN1C(=O)[C@H](CC(=O)N2CCN(C(=O)c3ccco3)CC2)C[C@@]2(C(=O)OCC)CCCC=C12,/,1,8,12,5904
CC1CCN(C(=O)c2ccc(N3CCOCC3)c([N+](=O)[O-])c2)CC1,2,-2,5,5,6438
CC(C)(C)c1ccc(C(=O)Nc2ccc(CN3CCS(=O)(=O)CC3)cc2)cc1,-6,-5,-10,?,?
Cc1csc(NC(=O)CSc2nnc(CCNC(=O)c3cccs3)n2C)n1,3,3,-1,5,15777
O=C(Nc1ccc(OC(F)F)c(Cl)c1)c1cccc(OC(F)F)c1,-10,-2,-9,-14,10203
Cc1ccccc1-c1csc(C(C)(O)c2cccnc2)n1 (centres undefined),/,0,7,-1,3842
CCN(CC)S(=O)(=O)c1ccc2c(c1)N(CC(=O)N1CCC(C(N)=O)CC1)C(=O)CO2,8,0,-1,1,4620
CCN(CC)c1nc2n(c(=O)n1)CCN2CC,1,2,-2,1,21466*
Cn1nnnc1SCC(=O)c1c(N)n(C2CC2)c(=O)[nH]c1=O,-1,0,-14,3,3757
CCCc1ccc(OCc2ccc(C(=O)OC)o2)c(OC)c1,-2,1,-2,1,23181*
NC(=O)c1ccsc1NC(=O)CSc1n[nH]c(N)n1,-11,0,-4,2,3459
CN1CCC(OC(=O)c2ccc(Br)cc2)CC1,-2,3,-1,5,21548*
Cc1csc(NC(=O)c2nc(-c3ccccc3)n(-c3ccccc3)n2)n1,8,1,1,2,22922*
COc1ccc(CN2CCOCC2)cc1Br,9,?,0,-1,23516*
O=C(O)CCN1C(=O)C(=C2CCCCCC2)SC1=S,4,0,-3,-2,3069
COCCNC(=O)c1ccc(C2SCC(=O)N2CCc2ccccc2)cc1 (centres undefined),0,3,-10,8,3287
CC1CCC(NC(=O)CC(NC(N)=O)c2ccccc2Cl)CC1 (centres undefined),7,1,-2,6,3579
CC1=CC2=C(C=O)C(=O)C(C)(O)C(O)C2=CO1 (centres undefined),242*,0,0,4,3703
CC12CN3CC(C)(CN(C1)C3c1ccccc1)C2O (centres undefined),11,0,0,-6,4386
C[C@H]1CN(C2CCCCC2)C(=O)[C@@H]1CC(=O)Nc1ccc(Br)cc1,6,0,0,-2,3735
FC(F)(F)c1cc(-c2ccccn2)nc2cc(-c3ccccc3)nn12,3,-2,-7,?,4214
CCSc1ccccc1C(=O)N1CCN(Cc2ccc3c(c2)OCO3)CC1,3,3,-9,0,22336*
CSc1ccc(S(=O)(=O)NCC(=O)OCCOc2ccccc2)cc1[N+](=O)[O-],78*,0,-4,4,5708
